From PubChem BioAssay
Only some compounds are listed: those with a hit (about 6.9% of all), similar ones and a draw of the others.
L3MBTL1 block = L3MBTL1 (human) inhibition. Q9Y468. 230,000 tested, 0.66% active. Potency, µM (top dose mostly 57.1 µM), for the others: top-dose activity, negative = inhibition, most hits filed as inhibitors. AlphaScreen L3MBTL1–H3K9me1 peptide binding; also: % is scaled to controls: 0 for no effect and ±100 for the full control effect; nearly all actives have a fitted effect of over 60% in size
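AlphaScreen assay: L3MBTL1 (50 nM final) was preincubated 30 min at room temperature with biotinylated H3(1-15)K9me1 peptide (75 nM final), then 30 min with library compounds; streptavidin donor and nickel chelate acceptor beads (10 ug/mL final) added, 30 min dark.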
HP1b binding inh = blocks HP1-beta chromodomain binding to methylated histone tails. P83916. AlphaScreen HP1-beta / biotin-H3K9me3 peptide binding. AID 540317. Potency, µM (top dose mostly 114 µM), inactives show at the top dose activity change, negative = inhibition, hits mostly inhibitors. 390,000 tested, 0.56% active; also: nearly all actives have a fitted effect of over 70% in size
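Compound inhibition of the preformed complex between 50 nM HP1-beta and 50 nM biotinylated H3K9me3 peptide was read by AlphaScreen. Buffer was PBS pH 7.4 with 0.01% Tween-20. Incubations ran 30 min at room temperature, with 10 ug/mL donor/acceptor beads.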
VDR inh = vitamin D3 receptor (human) inhibition; Potency, µM, inactives show max response, negative = inhibition, actives largely listed as inhibitors; AID 504847; 400,000 tested, 0.93% active; VDR-SRC2-3 peptide fluorescence polarization, 2 h; also: % is scaled to controls: 0 for no effect and ±100 for the full control effect
Target sequence (P11473 whole entry, looked up): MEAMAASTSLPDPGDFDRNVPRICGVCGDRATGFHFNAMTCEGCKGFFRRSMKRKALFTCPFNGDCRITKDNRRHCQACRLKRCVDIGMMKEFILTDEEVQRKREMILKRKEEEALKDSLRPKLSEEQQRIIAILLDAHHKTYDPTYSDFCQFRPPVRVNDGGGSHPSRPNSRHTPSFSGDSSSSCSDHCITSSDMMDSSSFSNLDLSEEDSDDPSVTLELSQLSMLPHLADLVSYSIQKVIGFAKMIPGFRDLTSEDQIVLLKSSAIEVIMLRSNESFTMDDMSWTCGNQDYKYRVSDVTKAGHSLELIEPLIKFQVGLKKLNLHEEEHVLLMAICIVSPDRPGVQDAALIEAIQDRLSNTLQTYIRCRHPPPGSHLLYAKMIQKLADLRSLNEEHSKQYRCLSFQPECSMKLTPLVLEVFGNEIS
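Inhibition of the VDR/SRC2-3 peptide interaction is quantified by fluorescence polarization. Compounds (23 nl, pintool) incubate with the reagents for 2 hours at ambient room temperature.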
JMJD2A Tudor inh = inhibitors of human JMJD2A Tudor domain | AlphaScreen JMJD2A-Tudor / H3K4me3 peptide binding | Potency, µM (doses to about 114 µM), for the others: top-dose activity change, negative = inhibition, hits mostly inhibitors | 390,000 tested, 4.4% active | AID 504339; also: % is scaled to controls: 0 for no effect and ±100 for the full control effect; nearly all actives have a fitted effect of over 50% in size
BAZ2B inh = blocks human BAZ2B. Q9UIF8. AlphaScreen BAZ2B-H3K14Ac peptide displacement. Potency, µM (series often up to 114 µM), inactives show at the top dose activity change, negative = inhibition, usual class: inhibitors. 360,000 tested, 4.4% active. AID 504333; also: % is scaled to controls: 0 for no effect and ±100 for the full control effect; nearly all actives have a fitted effect of over 60% in size
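Complex of BAZ2B and biotin-H3K14Ac (50 nM apiece) forms over 30 min at RT, then faces library compounds up to 110 uM for another 30 min; AlphaScreen beads added, 20 min dark incubation, luminescence read.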
PLK1 PBD inh = blocks phosphopeptide binding to human PLK1 polo-box domain; P53350; Plk1 PBD binding of FITC phosphopeptide, fluorescence polarization; Potency, µM, without a hit: max response, negative = inhibition, usual class: inhibitors; 360,000 tested, 2.8% active; also: series mostly up to about 57 µM; % is scaled to controls: 0 for no effect and ±100 for the full control effect; nearly all actives have a fitted effect of over 65% in size
Numbers without * were called inactive; ? = inconclusive; . = not tested or not shown; [ ] = dose if it differs, or a comment. Calls follow the shape of the dose curve; as a rule, active = well fitted curve in the direction sought with a large enough effect; inconclusive = small, poorly fitted or top-dose-only effect, or another doubt; inactive = no such curve, though single readings can be large; an effect the other way counts as inactive or inconclusive. Potency is read from the fitted curve at half-maximal effect.

SMILES | L3MBTL1 block | HP1b binding inh | VDR inh | JMJD2A Tudor inh | BAZ2B inh | PLK1 PBD inh
COc1ccc(OC)c(NC(=O)Cn2c(=O)cc(C)c3c(C)nn(-c4cccc(Cl)c4C)c32)c1 | . | 29% | 16% | -16% | -13% | .
CCOc1ccc(NC(=O)c2cc(=O)[nH]c3ccccc23)cc1 | 0% | 10% | 7% | -16% | 56µM* | -4%
COc1cccc(NC(=O)/C=C/c2ccco2)c1 | -12% | -2% | -1% | -30% | -32% | -13%
CC(=O)c1ccc(NC(=O)c2ccc(-c3nc(COc4ccc(C)cc4)c(C)o3)cc2)cc1 | . | 45µM* | -5% | -9% | -21% | .
CCN1C(=C(C#N)C#N)C=Cc2ccccc21 | -6% | 17% | 2% | -19% | -10% | -8%
O=C(CC1Oc2ccccc2NC1=O)NCc1ccccc1 (stereo not drawn) | 0% | 4% | ? | ? | -2% | 21µM*
CCOc1ccc(CNC(=O)Cn2ccc3cc(S(=O)(=O)N4CCCCC4)ccc32)cc1 | . | 28% | 3% | -9% | -20% | .
Cc1cc(C)c(NC(=S)NCCCSC2CCCCC2)c(C)c1 | . | ? | -2% | ? | ? | 24µM*
Clc1ccccc1CN1CCc2nc(N3CCN(c4ncccn4)CC3)ncc2C1 | . | ? | 0% | 35µM* | 50µM* | .
COCC(C)NCc1ccc(C)cc1C (stereo not drawn) | 7% | -27% | -22% | 4.5µM* | -33% | -15%
CCOC(=O)c1c(-c2ccc(F)cc2)csc1NC(=O)CCN1CCOCC1 | -10% | ? | -1% | 1.8µM* | 40µM* | -3%
COC(=O)[C@H]1[C@H]2C[C@@H]3c4[nH]c5ccccc5c4CCN3C[C@H]2C[C@@H](OC(=O)c2cc(OC)c(OC)c(OC)c2)[C@@H]1OC | . | . | 35µM* | . | . | .
COC(=O)c1ccccc1NC(=O)c1nc(SCc2ccccc2C)ncc1Cl | . | 13% | 8% | -18% | -2% | .
C=CC1=C(C(=O)O)N2C(=O)[C@@H](NC(=O)/C(=N\O)c3csc(N)n3)[C@H]2SC1 (stereo in doubt) | . | 5% | -4% | 20µM* | . | -20%
O=c1cc(-c2ccccc2)c2cc(Cl)c3c(c2o1)CN(Cc1ccccc1)CO3 | . | 74% | -10% | -10% | -1% | .
O=C(O)CCCNc1c(C(=O)Nc2ccc(Cl)cc2)cc([N+](=O)[O-])cc1[N+](=O)[O-] | -4% | 7% | -15% | -8% | ? | -2%
Cc1ccc(NC(=O)c2ccc(F)c(S(=O)(=O)N3CCc4ccccc4C3)c2)cc1F | . | 37% | 0% | -13% | 2% | .
COc1cccc(N=c2oc3cc(O)ccc3cc2C(=O)NCC2CCCO2)c1 (stereo not drawn) | -20% | 8% | -26% | -35% | 35µM* | -6%
COc1ccc(C(C)=O)cc1Cn1cnc2c(cnn2C)c1=O | -5% | -4% | ? | -18%[11.4 µM] | -3% | 19µM*
Cc1oc2ccc(O)c(CN3CCCCCC3)c2c1C(=O)Nc1cccc(Cl)c1C | . | -8% | -1% | -15% | -21% | .
COCCNC(=O)c1nn(-c2ccc(C)cc2)c(=O)n(C)c1=O | . | -8%[57 µM] | 4% | -6% | -2% | .
Cc1[nH]c(=S)c(C#N)c(C)c1CCC#N | . | 11% | 18% | 20µM* | -1% | ?
CC(=O)Nc1c(C)nn(-c2ccccc2)c1N1CCC(C(=O)Nc2ccc(C)cc2Cl)CC1 | . | 24%[57 µM] | 6% | -18% | 1% | .
COc1ccc(S(=O)(=O)N2CCCOC2CNC(=O)C(=O)NCCCn2ccnc2)cc1 (stereo not drawn) | 5% | 20% | 7% | -12% | 79µM* | -7%
CCOC(=O)c1sc2ncn(CC(=O)Nc3ccc(OCC)cc3)c(=O)c2c1C | . | 23% | -2% | -16% | 2% | .
COc1cccc(CNC(=O)C2Cc3cc(S(=O)(=O)N4CCCCCC4)ccc3N2C(C)=O)c1 (stereo not drawn) | . | 33% | 11% | -4% | -1% | .
CCOC(=O)C1=CC[C@@H](c2ccccc2)N(S(=O)(=O)c2ccc(C)cc2)[C@H]1C#N | . | . | . | . | . | 6.7µM*
O=C(Cn1nnc(-c2ccccc2)n1)N/N=C/c1cccc([N+](=O)[O-])c1O | 1% | 29% | -11% | ? | 45µM* | -15%
COc1ccc(C=C2C=C(C(C)(C)C)C(=O)C(C(C)(C)C)=C2)cc1OC | -5% | ? | ? | 32µM* | 25µM* | 30µM*
NS(=O)(=O)c1ccc(NC(=S)N2CCN(S(=O)(=O)c3ccc(F)cc3)CC2)cc1 | 0% | . | . | . | -31% | .
